Data on one sequence can be found in PMC7862700, “An all-to-all approach to the identification of sequence-specific readers for epigenetic DNA modifications on cytosine”.

Assay in all cases: DAPPL (digital affinity profiling via proximity ligation, sequencing); 10 mM Tris-HCl pH 7.5, 50 mM NaCl, 1 mM DTT, 4% glycerol, room temperature, 30 min; GST-TFs on glutathione beads, 16-mer random dsDNA library, 0.1% formaldehyde crosslink after washing; high values mean tight binding
For experiment [1], the target named is T1, FEV (Homo sapiens, UniProt Q99581 1-238).
T1 sequence: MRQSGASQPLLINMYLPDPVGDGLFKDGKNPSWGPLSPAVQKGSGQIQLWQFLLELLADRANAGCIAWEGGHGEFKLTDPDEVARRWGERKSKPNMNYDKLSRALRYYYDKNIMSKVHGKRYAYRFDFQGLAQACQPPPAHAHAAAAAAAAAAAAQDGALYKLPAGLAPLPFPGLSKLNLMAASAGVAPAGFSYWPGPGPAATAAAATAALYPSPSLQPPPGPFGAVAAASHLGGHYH
The settings on record: protein: recombinant; tags: N-terminal GST; dsDNA, one strand shown. The procedure, abridged: (§1)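 Binding signal is given per hexamer as its read frequency for a factor divided by its frequency in the tag-only sample. GST-fused human transcription factors were expressed in yeast, captured on glutathione beads, barcoded with DNA and pooled with that sample, then incubated with 200 nmole of a 16-mer random double-stranded DNA library in Tris/NaCl/DTT/glycerol buffer for 30 min at room temperature. The pools were then washed, crosslinked, proximity-ligated, amplified by PCR and sequenced on an Illumina NextSeq500.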

Experiment [2] addresses ETV5 (Homo sapiens, UniProt P41161 1-510). The settings on record: protein: recombinant; tags: N-terminal GST; dsDNA, one strand shown. The procedure, abridged: as §1
In experiment [3] the target is HSF1 (Homo sapiens, UniProt Q00613 1-529). The settings on record: protein: recombinant; tags: N-terminal GST; chain copies: 3; dsDNA, one strand shown. Summed up:
as §1

For experiment [4], the target named is T2, SPIC (Homo sapiens, UniProt Q8N5J4 1-248).
T2 sequence: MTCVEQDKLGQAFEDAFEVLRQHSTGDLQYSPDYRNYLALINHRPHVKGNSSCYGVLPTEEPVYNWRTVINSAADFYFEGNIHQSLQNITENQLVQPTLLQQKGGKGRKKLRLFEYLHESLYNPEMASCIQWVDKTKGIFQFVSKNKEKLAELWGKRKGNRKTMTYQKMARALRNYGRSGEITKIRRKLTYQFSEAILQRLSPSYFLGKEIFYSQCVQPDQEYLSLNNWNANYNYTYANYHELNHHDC
The settings on record: protein: recombinant; tags: N-terminal GST; dsDNA, one strand shown. Summed up: as §1

Experiment [5] has as its target ELF4 (Homo sapiens, UniProt Q99607 1-663). The settings on record: protein: recombinant; tags: N-terminal GST; dsDNA, one strand shown. Summed up:
as §1

Experiment [6] addresses T3, ELK4 (Homo sapiens, UniProt P28324-2 1-405).
T3 sequence: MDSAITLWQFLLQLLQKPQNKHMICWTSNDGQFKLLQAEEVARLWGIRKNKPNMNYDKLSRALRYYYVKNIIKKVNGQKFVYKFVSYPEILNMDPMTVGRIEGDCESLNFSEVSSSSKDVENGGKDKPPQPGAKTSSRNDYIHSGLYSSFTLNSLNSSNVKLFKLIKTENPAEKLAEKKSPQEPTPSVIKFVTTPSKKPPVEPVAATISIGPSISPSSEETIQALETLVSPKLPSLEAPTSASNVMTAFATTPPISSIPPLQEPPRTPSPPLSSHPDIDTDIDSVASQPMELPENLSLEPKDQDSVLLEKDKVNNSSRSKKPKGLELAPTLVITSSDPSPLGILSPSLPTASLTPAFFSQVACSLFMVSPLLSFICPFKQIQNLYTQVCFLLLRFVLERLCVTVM
The settings on record: protein: recombinant; tags: N-terminal GST; dsDNA, one strand shown. The procedure, abridged: as §1

In experiment [7] the target is T4, ETV2 (Homo sapiens, UniProt O00321 1-342).
T4 sequence: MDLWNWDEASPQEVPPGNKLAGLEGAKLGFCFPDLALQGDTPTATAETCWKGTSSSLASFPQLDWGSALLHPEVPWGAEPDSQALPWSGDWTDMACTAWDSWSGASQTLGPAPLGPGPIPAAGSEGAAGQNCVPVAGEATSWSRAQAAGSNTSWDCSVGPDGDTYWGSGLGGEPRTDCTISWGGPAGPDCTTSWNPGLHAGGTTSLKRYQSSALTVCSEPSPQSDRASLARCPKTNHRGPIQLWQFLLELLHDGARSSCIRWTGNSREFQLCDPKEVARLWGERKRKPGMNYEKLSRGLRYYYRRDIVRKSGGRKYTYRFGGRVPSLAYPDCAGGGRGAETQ
The settings on record: protein: recombinant; tags: N-terminal GST; dsDNA, one strand shown. The procedure, abridged: as §1

Experiment [8] addresses T5, ELF3 (Homo sapiens, UniProt P78545 1-371).
T5 sequence: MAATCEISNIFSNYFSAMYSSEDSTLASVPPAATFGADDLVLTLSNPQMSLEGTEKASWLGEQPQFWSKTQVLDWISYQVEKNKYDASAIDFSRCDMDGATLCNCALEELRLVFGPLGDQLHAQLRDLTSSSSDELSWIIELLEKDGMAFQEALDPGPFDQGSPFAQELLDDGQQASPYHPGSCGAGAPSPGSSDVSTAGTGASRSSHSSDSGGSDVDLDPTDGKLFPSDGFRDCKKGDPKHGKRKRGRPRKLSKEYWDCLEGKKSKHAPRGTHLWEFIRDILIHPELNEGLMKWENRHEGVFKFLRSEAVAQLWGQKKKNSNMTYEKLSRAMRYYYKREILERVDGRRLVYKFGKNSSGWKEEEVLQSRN
The settings on record: protein: recombinant; tags: N-terminal GST; dsDNA, one strand shown. Summed up:
as §1

For experiment [9], the target named is CRX (Homo sapiens, UniProt O43186 1-299). The settings on record: protein: recombinant; tags: N-terminal GST; dsDNA, one strand shown. The procedure, abridged: as §1
In experiment [10] the target is ETV1 (Homo sapiens, UniProt P50549 1-477). The settings on record: protein: recombinant; tags: N-terminal GST; dsDNA, one strand shown. Summed up:
as §1

In experiment [11] the target is T6, ERF (Homo sapiens, UniProt P50548 1-548).
T6 sequence: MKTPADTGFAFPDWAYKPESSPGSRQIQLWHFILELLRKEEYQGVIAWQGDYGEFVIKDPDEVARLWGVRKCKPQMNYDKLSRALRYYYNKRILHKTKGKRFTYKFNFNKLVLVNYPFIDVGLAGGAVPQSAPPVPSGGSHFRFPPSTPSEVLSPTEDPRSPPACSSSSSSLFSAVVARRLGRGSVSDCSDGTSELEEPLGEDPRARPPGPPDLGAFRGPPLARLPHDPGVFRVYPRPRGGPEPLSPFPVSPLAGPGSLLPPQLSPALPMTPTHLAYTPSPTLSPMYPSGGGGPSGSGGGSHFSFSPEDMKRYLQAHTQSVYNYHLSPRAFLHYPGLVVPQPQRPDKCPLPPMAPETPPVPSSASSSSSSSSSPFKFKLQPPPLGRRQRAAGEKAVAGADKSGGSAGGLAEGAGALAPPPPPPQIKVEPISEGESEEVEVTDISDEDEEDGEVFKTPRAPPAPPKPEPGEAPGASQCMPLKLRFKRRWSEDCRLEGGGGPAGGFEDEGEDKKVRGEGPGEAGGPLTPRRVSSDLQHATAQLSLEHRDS
The settings on record: protein: recombinant; tags: N-terminal GST; dsDNA, one strand shown. Summed up:
as §1

Experiment [12] deals with T7, ETV3L (Homo sapiens, UniProt Q6ZN32 1-361).
T7 sequence: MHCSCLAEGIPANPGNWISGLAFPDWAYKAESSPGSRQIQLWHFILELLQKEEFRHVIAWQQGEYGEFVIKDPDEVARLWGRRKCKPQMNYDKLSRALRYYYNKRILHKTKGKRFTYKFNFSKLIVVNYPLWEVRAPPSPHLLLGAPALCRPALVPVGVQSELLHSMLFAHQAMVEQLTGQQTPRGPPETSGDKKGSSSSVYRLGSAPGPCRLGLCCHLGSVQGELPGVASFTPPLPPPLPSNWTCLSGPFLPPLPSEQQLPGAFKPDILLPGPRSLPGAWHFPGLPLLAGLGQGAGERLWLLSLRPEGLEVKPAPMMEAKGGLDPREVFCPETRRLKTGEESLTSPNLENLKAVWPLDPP
The settings on record: protein: recombinant; tags: N-terminal GST; dsDNA, one strand shown. Summed up:
as §1

The target in experiment [13] is T8, ETS2 (Homo sapiens, UniProt P15036 1-469).
T8 sequence: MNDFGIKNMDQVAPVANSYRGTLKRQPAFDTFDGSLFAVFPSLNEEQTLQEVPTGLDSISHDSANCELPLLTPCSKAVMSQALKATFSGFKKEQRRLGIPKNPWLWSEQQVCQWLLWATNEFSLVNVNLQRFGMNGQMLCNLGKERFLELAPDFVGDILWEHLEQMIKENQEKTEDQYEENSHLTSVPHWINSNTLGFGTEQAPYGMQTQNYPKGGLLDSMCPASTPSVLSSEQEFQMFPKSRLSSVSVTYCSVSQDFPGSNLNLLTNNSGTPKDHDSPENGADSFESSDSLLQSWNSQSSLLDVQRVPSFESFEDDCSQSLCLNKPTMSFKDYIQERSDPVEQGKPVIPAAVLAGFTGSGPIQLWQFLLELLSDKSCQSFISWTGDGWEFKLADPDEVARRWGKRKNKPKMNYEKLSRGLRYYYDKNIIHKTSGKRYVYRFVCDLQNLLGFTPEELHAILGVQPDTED
The settings on record: protein: recombinant; tags: N-terminal GST; dsDNA, one strand shown. The procedure, abridged: as §1

For experiment [14], the target named is T9, SPDEF (Homo sapiens, UniProt O95238 1-335).
T9 sequence: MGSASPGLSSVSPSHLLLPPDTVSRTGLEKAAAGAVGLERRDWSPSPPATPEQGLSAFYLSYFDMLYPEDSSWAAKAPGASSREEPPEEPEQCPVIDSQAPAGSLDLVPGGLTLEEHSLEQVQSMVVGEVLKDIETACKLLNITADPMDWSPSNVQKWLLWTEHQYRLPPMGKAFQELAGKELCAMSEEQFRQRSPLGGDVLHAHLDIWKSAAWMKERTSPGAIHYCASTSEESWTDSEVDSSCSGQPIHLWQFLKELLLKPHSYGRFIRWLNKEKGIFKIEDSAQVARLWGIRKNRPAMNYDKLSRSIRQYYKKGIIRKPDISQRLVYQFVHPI
The settings on record: protein: recombinant; tags: N-terminal GST; dsDNA, one strand shown. Summed up:
as §1

The target of experiment [15] is T10, ETV7 (Homo sapiens, UniProt Q9Y603 1-341).
T10 sequence: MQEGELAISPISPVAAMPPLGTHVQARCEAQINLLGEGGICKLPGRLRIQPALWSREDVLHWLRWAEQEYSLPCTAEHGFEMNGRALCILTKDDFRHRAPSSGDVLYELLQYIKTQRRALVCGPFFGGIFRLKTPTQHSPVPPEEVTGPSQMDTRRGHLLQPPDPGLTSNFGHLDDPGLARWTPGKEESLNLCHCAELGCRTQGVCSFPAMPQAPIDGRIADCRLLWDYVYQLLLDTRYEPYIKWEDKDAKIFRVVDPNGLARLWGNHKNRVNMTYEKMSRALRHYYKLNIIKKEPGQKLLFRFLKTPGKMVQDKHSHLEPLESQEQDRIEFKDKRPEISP
The settings on record: protein: recombinant; tags: N-terminal GST; dsDNA, one strand shown. Summed up: as §1

Experiment [16] concerns the target T11, ELF5 (Homo sapiens, UniProt Q9UKW6-2 1-255).
T11 sequence: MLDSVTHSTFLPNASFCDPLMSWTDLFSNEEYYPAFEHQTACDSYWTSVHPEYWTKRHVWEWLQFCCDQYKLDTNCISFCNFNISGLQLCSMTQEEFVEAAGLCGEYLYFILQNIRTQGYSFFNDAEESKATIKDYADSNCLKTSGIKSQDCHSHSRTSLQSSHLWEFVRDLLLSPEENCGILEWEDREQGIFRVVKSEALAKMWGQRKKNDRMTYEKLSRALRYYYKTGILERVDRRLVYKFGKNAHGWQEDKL
The settings on record: protein: recombinant; tags: N-terminal GST; dsDNA, one strand shown. Summed up: as §1

The target of experiment [17] is T12, ETV3 (Homo sapiens, UniProt P41162-2 1-143).
T12 sequence: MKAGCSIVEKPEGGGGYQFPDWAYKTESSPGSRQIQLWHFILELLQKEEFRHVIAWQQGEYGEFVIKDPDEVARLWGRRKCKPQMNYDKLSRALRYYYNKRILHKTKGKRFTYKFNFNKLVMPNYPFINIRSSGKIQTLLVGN
The settings on record: protein: recombinant; tags: N-terminal GST; dsDNA, one strand shown. Summed up:
as §1

For experiment [18], the target named is ETV6 (Homo sapiens, UniProt P41212 1-452). The settings on record: protein: recombinant; tags: N-terminal GST; dsDNA, one strand shown. The procedure, abridged:
as §1

Sequence of ETV5 (P41161 whole entry): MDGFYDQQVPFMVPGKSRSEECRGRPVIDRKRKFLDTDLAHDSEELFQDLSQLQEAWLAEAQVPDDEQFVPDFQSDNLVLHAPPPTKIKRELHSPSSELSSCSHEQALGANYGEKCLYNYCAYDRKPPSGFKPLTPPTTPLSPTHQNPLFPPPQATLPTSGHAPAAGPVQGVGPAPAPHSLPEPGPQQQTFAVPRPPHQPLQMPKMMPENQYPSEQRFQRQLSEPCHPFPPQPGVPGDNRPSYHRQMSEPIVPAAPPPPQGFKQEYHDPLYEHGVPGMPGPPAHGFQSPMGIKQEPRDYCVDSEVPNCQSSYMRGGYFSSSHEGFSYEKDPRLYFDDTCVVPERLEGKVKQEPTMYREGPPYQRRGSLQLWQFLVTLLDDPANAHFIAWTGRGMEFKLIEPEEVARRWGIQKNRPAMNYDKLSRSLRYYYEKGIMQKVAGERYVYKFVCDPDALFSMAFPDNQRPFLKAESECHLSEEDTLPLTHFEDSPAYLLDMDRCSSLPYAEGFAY
Sequence of ELF4 (Q99607 whole entry): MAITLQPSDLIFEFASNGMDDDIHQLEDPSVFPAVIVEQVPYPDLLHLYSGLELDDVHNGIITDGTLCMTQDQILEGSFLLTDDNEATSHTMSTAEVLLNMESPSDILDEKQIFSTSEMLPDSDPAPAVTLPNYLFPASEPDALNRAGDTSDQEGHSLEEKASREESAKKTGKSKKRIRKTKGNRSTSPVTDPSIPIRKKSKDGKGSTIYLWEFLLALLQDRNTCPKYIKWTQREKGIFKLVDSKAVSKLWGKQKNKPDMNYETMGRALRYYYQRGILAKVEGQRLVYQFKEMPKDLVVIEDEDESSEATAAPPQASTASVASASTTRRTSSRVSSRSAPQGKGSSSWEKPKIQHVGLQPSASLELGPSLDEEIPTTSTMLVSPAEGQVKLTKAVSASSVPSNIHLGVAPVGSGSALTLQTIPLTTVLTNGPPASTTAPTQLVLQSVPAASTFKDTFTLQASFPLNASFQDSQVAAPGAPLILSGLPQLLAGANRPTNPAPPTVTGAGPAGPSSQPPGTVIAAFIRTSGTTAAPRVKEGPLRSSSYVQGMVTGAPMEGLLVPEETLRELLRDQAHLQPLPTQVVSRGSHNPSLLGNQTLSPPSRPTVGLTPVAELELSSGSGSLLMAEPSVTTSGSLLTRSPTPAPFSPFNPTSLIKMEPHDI
Sequence of ETV6 (P41212 whole entry): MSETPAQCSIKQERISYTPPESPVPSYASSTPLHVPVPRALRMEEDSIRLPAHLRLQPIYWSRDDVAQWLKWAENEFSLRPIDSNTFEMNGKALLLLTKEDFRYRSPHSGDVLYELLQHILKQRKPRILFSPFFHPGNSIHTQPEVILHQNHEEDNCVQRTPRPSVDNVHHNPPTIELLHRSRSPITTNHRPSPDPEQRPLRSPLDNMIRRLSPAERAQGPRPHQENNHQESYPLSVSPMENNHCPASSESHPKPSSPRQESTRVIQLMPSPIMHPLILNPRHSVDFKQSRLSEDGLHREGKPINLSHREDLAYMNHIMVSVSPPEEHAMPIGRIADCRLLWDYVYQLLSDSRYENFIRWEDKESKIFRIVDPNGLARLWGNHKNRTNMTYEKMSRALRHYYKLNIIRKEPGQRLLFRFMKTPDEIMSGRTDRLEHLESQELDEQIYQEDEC
Sequence of ETV1 (P50549 whole entry): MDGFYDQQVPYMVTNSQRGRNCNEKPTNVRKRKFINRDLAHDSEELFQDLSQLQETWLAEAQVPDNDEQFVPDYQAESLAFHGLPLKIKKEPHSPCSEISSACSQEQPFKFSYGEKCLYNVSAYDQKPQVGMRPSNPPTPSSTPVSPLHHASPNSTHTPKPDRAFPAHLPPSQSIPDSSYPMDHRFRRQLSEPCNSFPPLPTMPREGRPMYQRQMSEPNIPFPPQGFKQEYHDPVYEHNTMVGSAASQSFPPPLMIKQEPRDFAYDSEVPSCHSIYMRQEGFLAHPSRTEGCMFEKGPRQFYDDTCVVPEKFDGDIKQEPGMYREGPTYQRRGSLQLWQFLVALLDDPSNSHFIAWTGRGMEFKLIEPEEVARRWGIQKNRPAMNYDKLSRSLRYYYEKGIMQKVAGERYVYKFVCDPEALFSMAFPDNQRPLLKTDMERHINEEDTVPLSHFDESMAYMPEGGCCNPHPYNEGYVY
Sequence of CRX (O43186 whole entry): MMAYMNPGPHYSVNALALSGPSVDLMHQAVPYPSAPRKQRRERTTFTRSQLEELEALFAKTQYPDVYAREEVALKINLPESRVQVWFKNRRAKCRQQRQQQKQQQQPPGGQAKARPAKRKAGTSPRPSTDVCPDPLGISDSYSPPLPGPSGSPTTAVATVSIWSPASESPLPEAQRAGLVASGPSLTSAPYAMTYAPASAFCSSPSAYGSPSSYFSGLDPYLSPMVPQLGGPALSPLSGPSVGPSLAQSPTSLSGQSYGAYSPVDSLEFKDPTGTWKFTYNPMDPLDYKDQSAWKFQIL
Sequence of HSF1 (Q00613 whole entry): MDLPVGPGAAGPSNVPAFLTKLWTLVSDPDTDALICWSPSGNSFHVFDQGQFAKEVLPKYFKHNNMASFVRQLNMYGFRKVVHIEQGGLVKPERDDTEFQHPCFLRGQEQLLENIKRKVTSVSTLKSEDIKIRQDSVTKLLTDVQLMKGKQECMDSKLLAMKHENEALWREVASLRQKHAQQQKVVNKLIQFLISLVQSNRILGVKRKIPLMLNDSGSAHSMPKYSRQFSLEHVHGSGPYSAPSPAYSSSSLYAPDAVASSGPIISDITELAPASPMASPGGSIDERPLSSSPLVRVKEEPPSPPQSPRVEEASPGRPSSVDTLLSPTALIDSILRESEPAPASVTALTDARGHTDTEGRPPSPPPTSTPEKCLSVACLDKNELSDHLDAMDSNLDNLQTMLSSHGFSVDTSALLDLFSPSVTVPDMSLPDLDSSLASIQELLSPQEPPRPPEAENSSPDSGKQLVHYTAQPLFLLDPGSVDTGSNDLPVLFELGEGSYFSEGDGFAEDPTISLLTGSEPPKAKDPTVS

Take ATGTAA: the binding signal in experiment [1] is 1.2 fold enrichment (6-mer frequency, TF over GST control); in [2], 1.24 fold enrichment (6-mer frequency, TF over GST control); in experiment [3], 1.28 fold enrichment (6-mer frequency, TF over GST control); in [4], 1.17 fold enrichment (6-mer frequency, TF over GST control); in [5], 1.23 fold enrichment (6-mer frequency, TF over GST control); in experiment [6] it was 1.28 fold enrichment (6-mer frequency, TF over GST control). Also, the binding signal in experiment [7] is 1.15 fold enrichment (6-mer frequency, TF over GST control); in experiment [8] it was 1.39 fold enrichment (6-mer frequency, TF over GST control); in experiment [9], 1.41 fold enrichment (6-mer frequency, TF over GST control); in experiment [10] it was 1.27 fold enrichment (6-mer frequency, TF over GST control); in [11], 1.18 fold enrichment (6-mer frequency, TF over GST control); in [12], 1.26 fold enrichment (6-mer frequency, TF over GST control). Besides, the binding signal was 1.37 fold enrichment (6-mer frequency, TF over GST control) in [13]; 1.32 fold enrichment (6-mer frequency, TF over GST control) in experiment [14]; 1.26 fold enrichment (6-mer frequency, TF over GST control) in [15]; 1.3 fold enrichment (6-mer frequency, TF over GST control) in experiment [16]; 1.32 fold enrichment (6-mer frequency, TF over GST control) in experiment [17]; 1.3 fold enrichment (6-mer frequency, TF over GST control) in [18].
